In all, about 340,000 compounds went through this assay and about 1,800 (0.53%) were called active. The sample holds actives, similar compounds and a random draw of the others, so the mix is not that of the screen. Unmarked numbers belong to inactive results.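 Rule for the calls: active = activation over 3 SD above normal in the single-dose calcium agonist read (cut at about 30% in these data); inactive = the rest.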

D(2) dopamine receptor (Homo sapiens), sequence (P14416 whole entry, looked up): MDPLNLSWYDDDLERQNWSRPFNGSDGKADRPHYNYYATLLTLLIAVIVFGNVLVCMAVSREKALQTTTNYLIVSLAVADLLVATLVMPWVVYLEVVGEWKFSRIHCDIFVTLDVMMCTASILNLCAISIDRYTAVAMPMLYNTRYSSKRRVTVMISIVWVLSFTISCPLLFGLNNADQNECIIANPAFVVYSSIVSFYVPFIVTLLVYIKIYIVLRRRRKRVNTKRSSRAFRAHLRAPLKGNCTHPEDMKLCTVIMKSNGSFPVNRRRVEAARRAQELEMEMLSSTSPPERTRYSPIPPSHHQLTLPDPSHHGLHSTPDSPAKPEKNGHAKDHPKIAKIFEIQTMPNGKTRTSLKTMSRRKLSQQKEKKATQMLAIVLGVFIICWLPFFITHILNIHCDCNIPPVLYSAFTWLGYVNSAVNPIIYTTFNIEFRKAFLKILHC

The experiment addresses D(2) dopamine receptor (Homo sapiens) (UniProt P14416). Briefly: HTS Assay for Allosteric Agonists of the Human D2 Dopamine Receptor: Primary Screen for Agonists. Note: 0% is about no effect. Conditions: HEK293 T-REx D2 cells, calcium flux agonist mode; at 2 µM; stronger effect = higher value. The source says:
NIH Chemical Genomics Center [NCGC] NIH Molecular Libraries Probe Centers Network [MLPCN] MLPCN Grant: NS064831-01 Assay Submitter (PI): David Sibley Dopamine receptors (DARs) are involved in the etiology and/or therapy of a number of neuropsychiatric and endocrine disorders. For instance, all receptor-based antiparkinsonian drugs work via stimulating the D2 DAR subtype whereas all FDA-approved antipsychotic agents are antagonists of this receptor. […] There are three different types of allosteric modulators that we are seeking, two of which will stimulate or augment receptor signaling, allosteric agonists and potentiators, while the third, allosteric antagonists, will attenuate receptor signaling. The present primary screening assay measures compound agonism by tracking calcium flux in a […], inducible Hek293 Trex D2 cell line.
Freshly passaged cells are plated in 1536 well black, clear bottom plates at a density of 4000 cells/well in 3 ul of complete media containing 1x tetracycline inducer. After an overnight incubation at […] in 5% CO2, cells are loaded with 2 ul of the no wash Calcium Assay Kit (ABD Bioquest) and incubated at room temperature for 30 to 90 minutes. Agonist read: A 10 cycle (1 second/cycle) baseline measurement is taken and then the FDSS online 1536 pintool delivers 23 nl of compound library (as well as dopamine controls) to the plate. The plate is measured for kinetically at 1 cycle/sec for 180 seconds and is considered to be the agonist portion of the assay (eg, compounds which activate a positive calcium response during this portion are flagged as potential agonists). Following the 180 second read, 1 ul of either an EC20 (positive modulation assay) or EC80 (negative modulation assay) is delivered by an onboard pipette head. Measurements are taken kinetically for an additional 180 seconds.
In the case of `O=C(c1ccc(Br)o1)N1CCN(CCOc2ccccc2)CC1`, the activation is 67.9% (active).

Take `O=C(CSc1nc2c(c(=O)[nH]1)CN(Cc1ccc3c(c1)OCO3)CC2)Nc1cc(F)ccc1F`: the activation is 0.843%. On to `Cc1ccc(CNC(=O)c2cccc3c2C(=O)c2ccc(N4CCC(C)CC4)cc2S3(=O)=O)cc1`, for which the activation was 32% (active). Consider `COc1cccc(OC)c1C(=O)N1CCN(Cc2cccnc2)CC1`, for which the activation was 1.08%. In the case of `Cc1ccc(S(=O)(=O)c2nc(-c3ccco3)oc2SCC(=O)Nc2ccc(F)cc2)cc1`, the activation is -0.0829%. Take `CC1CCN(S(=O)(=O)c2ccc3c(c2)N(CC(=O)NCc2ccccc2Cl)C(=O)CO3)CC1`: the activation was -0.934%.

`COc1cc(NC(=O)c2noc3c2CSc2ccccc2-3)cc(OC)c1OC`: the activation was -0.598%. For `CC(=C1C(=O)c2ccccc2C1=O)N1CCN(c2ccccn2)CC1`, the activation is 62.2% (active). As to `CCn1cc(C(=O)N2CCN(Cc3ccc4c(c3)OCO4)CC2)c2cc(OC)c(OC)cc2c1=O`, the activation was 51.1% (active).

On to `CC1=Nc2cc(C(=O)NCc3ccc(C)cc3)ccc2Sc2ccc(Cl)cc21`, for which the activation is 0.834%. Consider `Cc1nc2ccc(S(=O)(=O)NC(C(=O)NCc3ccccc3Cl)C(C)C)cc2s1` (centres undefined), for which the activation is -0.364%. Consider `CSc1cccc(NC(=O)CN2C(=O)CCc3cc(S(=O)(=O)N4CCCCC4)ccc32)c1`, for which the activation is 1.49%. In the case of `Cc1ccc(C)c(CN2C(=O)c3ccccc3S(=O)c3ccc(C(=O)N4CCOCC4)cc32)c1` (centres undefined), the activation is 0.908%.

As to `Cc1cc(C)cc(NC(=O)COc2coc(CN3CCN(c4ccccc4)CC3)cc2=O)c1`, the activation is 5.66%.

With `COc1ccc(-c2nc3scc(CCNS(=O)(=O)c4cc(F)ccc4OC)n3n2)cc1OC`, the activation is -1.74%.

Regarding `COc1ccc(C2=NC3(CCCCC3)N(CC(=O)Nc3ccc(C(C)C)cc3)C2=O)cc1`, the activation was -0.0796%. Consider `CCN(CCCNC(=O)c1ccc2c(c1)NC(=O)CN2C)c1cccc(C)c1`, for which the activation was 37.3% (active).

For `CCS(=O)(=O)N1CCC(N2CCN(c3ccccc3)CC2)CC1`, the activation is 68% (active). For `CC(C(=O)N(C)CC(=O)Nc1ccccc1C(F)(F)F)N1C(=O)c2ccccc2C1=O` (centres undefined), the activation was -0.167%. On to `OC(COCC1COc2ccccc2O1)CN1CCN(c2ccc(F)cc2)CC1` (centres undefined), for which the activation is 8.89%. On to `COc1cc(OC)c2ccc(=O)oc2c1C(CCN1CCN(c2ccccc2)CC1)c1ccc2c(c1)OCO2` (centres undefined), for which the activation was 78.4% (active). To `Cc1nc2nc(SCC(=O)NC3CCC(C)CC3)nn2c(C)c1Cc1ccccc1Cl` (centres undefined) belongs -0.0264%; to `O=C(c1ccc2ccccc2n1)N1CCN(c2ccccc2Cl)CC1`, 1.21%; to `Cc1cc(=O)c2cc(C(=O)Nc3cccc(C)c3C)ccc2[nH]1`, 1.06%. Next, `O=C(CC1NCCNC1=O)Nc1cc(Cl)cc(Cl)c1` (centres undefined): -0.701%; `O=C(CN1CCN(S(=O)(=O)c2cc(Cl)ccc2Cl)CC1)c1ccc(O)c(O)c1`: 57.8% (active); `C=CCNC(=O)/C=C/c1ccc(C(C)C)cc1`: 0.0403%. Next, `COc1cc(C(CCN2CCN(c3ccccc3)CC2)c2c(OC)cc(OC)c3ccc(=O)oc23)cc(OC)c1OC` (centres undefined): 25.6%. As for `O=C(CN1CCN(c2ccccn2)CC1)Nc1ccc(Br)cc1`, the activation was 43.9% (active).

With `O=C(C(Cl)Cl)N1CCN(c2ccccn2)CC1`, the activation was 4.39%. `CC(=O)NCC(O)c1ccc([N+](=O)[O-])cc1` (centres undefined): the activation is -2.19%. For `COc1cc(OC)c(OC)cc1/C=C/c1nc2ccccc2c(=O)n1-c1ccc(Br)c(C)c1`, the activation is 1.46%. In the case of `COc1ccccc1CN1CCC(CNC(=O)c2cnn(-c3cccc(Cl)c3)c2C2CCN(C(=O)OC(C)(C)C)CC2)CC1`, the activation is 1.52%. Regarding `Cc1ccc(CSc2nc3ccsc3c(=O)n2CCC(C)C)cc1`, the activation was 0.237%. As to `COc1ccccc1NC(=O)CCN1CCN(c2ccc(Cl)cc2)CC1`, the activation is -0.695%. To `COc1ccccc1-c1cc2nc(C)c(CCC(=O)O)c(C)n2n1` belongs 0.732%; to `COc1cccc(NC(=O)N2CCN(C(=O)c3nsc4ccccc34)CC2)c1`, -0.159%; to `Cc1ccc(N2CCN(C(=O)CCc3c(C)nc4c(c3C)c(=O)n(C)c(=O)n4C)CC2)c(C)c1`, -0.245%. On to `CCc1ccc2oc(-c3ccc(NC(=O)c4cc5ccccc5o4)cc3)nc2c1`, for which the activation was 0.271%. As for `COCCNC(=O)c1ccc2c(c1)N=C(C)c1cc(C)ccc1S2`, the activation was 0.312%. As for `Cc1cc(C)cc(NC(=O)CSc2nc3nccnc3c(=O)n2CCc2c[nH]c3ccccc23)c1`, the activation was 0.038%. In the case of `CCSc1nnc2c(n1)OC(c1ccc(OCC(=O)O)cc1)Nc1ccccc1-2` (centres undefined), the activation is -0.918%. With `Cn1c(CCN2CCCCCC2)nc2cc(NC(=O)Nc3ccccc3)ccc21`, the activation is 1.58%. Next, `CCOC(=O)N1CCN(CCC(=O)Nc2ccccc2)CC1`: 0.607%. With `COC(=O)c1ccc(NC(=O)c2cnn(-c3ccc(Cl)cc3)c2C2CCN(C(=O)OC(C)(C)C)CC2)cc1`, the activation was -0.0655%.

Take `O=C(/C=C/c1cn(CC(O)CN2CCc3ccccc32)c2ccccc12)c1ccc(Br)cc1` (centres undefined): the activation was 2.61%.

Turning to `O=C(NCc1ccccc1Cl)c1ccc2c(=O)n(CC3CCCO3)c(=S)[nH]c2c1` (centres undefined), the activation was -2.85%. Next, `CCN(CC)S(=O)(=O)c1ccc2c(c1)N(CC(=O)NCc1ccccc1)C(=O)CS2`: -0.489%.

On to `COc1ccc(C(=O)N[C@H](C(=O)NCc2ccccc2)C(C)C)cc1`, for which the activation was -0.577%. On to `CCN1CCN(c2ncc3c(n2)CC(c2ccccc2O)CC3=O)CC1` (centres undefined), for which the activation is -0.199%.

With `CCCCCc1c(C)nc(N2CCN(Cc3ccc4c(c3)OCO4)CC2)[nH]c1=O`, the activation was 0.0879%. As to `Cc1c(Cl)cccc1NC(=O)CCC(=O)N/N=C/c1ccco1`, the activation was 0.478%. To `Cc1cc(OC(C)C(=O)Nc2sc3c(c2C(N)=O)CCCC3)ccc1Cl` (centres undefined) belongs -0.192%. As for `O=S(=O)(c1ccc(OCC(O)CN2CCN(c3ccccc3Cl)CC2)cc1)N1CCOCC1` (centres undefined), the activation is -0.884%. Turning to `O=[N+]([O-])c1ccc(C=Nc2ccc(Cl)cc2Cl)s1`, the activation is 33.6% (active).

For the molecule `CCc1cc2c(cc3c(=O)n(CC(=O)NCCc4ccc(OC)c(OC)c4)ncn32)s1`, the activation was -0.234%. As to `COc1ccc(NC(=O)C2CCN(c3ccc(Sc4ccc(C)cc4)nn3)CC2)c(OC)c1`, the activation was -0.0405%. With `COc1ccc(-c2nc(S(=O)(=O)c3ccccc3)c(N3CCCCC3)o2)cc1`, the activation was -0.427%. On to `CCCN(CCC)c1nc2c(C)cccn2c(=O)c1/C=C1/SC(=S)N(Cc2ccco2)C1=O`, for which the activation was 9.37%.

Regarding `Cc1cccc(CC(=O)N2CC(=O)Nc3ccc(F)cc3C2c2ccccc2)c1` (centres undefined), the activation is -0.521%. Take `CCCCN1C(=O)c2[nH]nc(-c3ccccc3O)c2C1c1cccc(OCc2ccccc2)c1` (centres undefined): the activation is -0.42%. As for `COc1ccc(OC)c(-c2noc(N3CCN(c4cc(Cl)ccc4C)CC3)n2)c1`, the activation is 0.838%. On to `CC1=CC2=NC(=O)/C(=C/c3coc4ccccc4c3=O)C(=N)N2O1`, for which the activation was 49.9% (active).

`O=C(CCN1CCN(c2ccccc2)CC1)NNC(=S)Nc1ccccc1`: the activation is 56.1% (active). Turning to `COc1ccc(-c2nn3c(=O)cc(CN4CCN(C(=O)c5ccc(OC)c(OC)c5)CC4)nc3s2)cc1`, the activation is 0.0582%. To `COc1ccccc1CNC(=O)CCn1c(=O)c2ccccc2n(CC(=O)Nc2ccc(Br)cc2F)c1=O` belongs -0.617%; to `CCCn1c2ccccc2c2cnn(CC(=O)N3CCCC(C(=O)OCC)C3)c(=O)c21` (centres undefined), 0.474%.

As for `CCc1cccc(CC)c1NC(=O)Cn1c(=O)c(-c2cc(C)ccc2NC(C)=O)nc2ccccc21`, the activation was 0.924%. For `CCOc1cc2[nH]c(=S)n(CCCN3CCCC3=O)c(=O)c2cc1OCC`, the activation was -1.56%. On to `CCO[C@@H]1OC(C(=O)NCc2nc3ccccc3[nH]2)=C[C@H](C2CCCCC2)[C@H]1CCCO`, for which the activation was -0.239%. In the case of `CC(C)c1ccc(C2CC(=O)N3CN(C4CCCCC4)CSC3=C2C#N)cc1` (centres undefined), the activation was 0.111%. As to `CCN(CC)c1ccc2oc(=O)c(C)nc2c1`, the activation was 33.2% (active). For the molecule `CC(CCc1ccccc1)NCC(O)c1cccc([N+](=O)[O-])c1` (centres undefined), the activation is 59.5% (active). With `Cc1ccccc1CNC(=O)C1CCCN(S(=O)(=O)N(C)c2ccc(F)cc2)C1` (centres undefined), the activation was -0.556%. Consider `Cc1cc(C)cc(NC(=O)Cn2c(=O)c3ccccc3n3nncc23)c1`, for which the activation is 0.456%. Consider `O=C(Cc1ccc(Br)cc1)N1CCN(c2ccccn2)CC1`, for which the activation was 0.551%.

For the molecule `CCC1(c2ccccc2)NC(=O)N(CC(=O)c2ccc3c(c2)OCO3)C1=O` (centres undefined), the activation was 0.171%. As to `CC(C)(C)C(=O)OCc1nc(-c2ccc(O)c(O)c2)cs1`, the activation was 73.8% (active). To `Cc1csc2nc(COc3ccc(NC(=O)COc4ccccc4)cc3)cc(=O)n12` belongs -0.592%. On to `O=C(c1cc2ccccc2o1)N1CCN(Cc2ccccc2)CC1`, for which the activation is 0.213%.

With `CCOc1ccc(N(Cc2ccccc2)C(=O)c2nc(S(C)(=O)=O)ncc2Cl)cc1`, the activation is 10%. As for `O=C(NC1CCCCC1)c1ccc2c(=O)n(CC3CCCO3)c(=O)[nH]c2c1` (centres undefined), the activation is 31.5% (active). For `Cc1ccccc1NC(=O)Cn1c(=O)n(Cc2ccco2)c(=O)c2ccc(C(=O)NC3CCCC3)cc21`, the activation is 0.581%. With `Cc1ccccc1OCC(=O)Nc1c(C(=O)Nc2ccccc2F)oc2ccccc12`, the activation was -0.888%. Consider `N#C/C(=C/c1ccc(N2CCCCC2)o1)C(=O)NCCc1c[nH]c2ccccc12`, for which the activation was 38.7% (active).

Turning to `Cc1ccc(CN2CCN(c3ncccn3)CC2)c(C)c1`, the activation was 71.3% (active). With `Cc1cc(C)cc(NC(=O)Cn2nc(N3CCN(c4ccccc4)CC3)ccc2=O)c1`, the activation was 0.0127%. Take `O=C(NCc1cccs1)C1CCN(S(=O)(=O)c2ccc(Cl)cc2)CC1`: the activation is 0.13%. Next, `CCCCCn1c(=O)[nH]c2cc(C(=O)NCCCN3CCCCC3C)ccc2c1=O` (centres undefined): 1.64%.

For the origin of these results see PubChem BioAssay AID485358 (National Center for Advancing Translational Sciences (NCATS), 2010).
